For six molecules, z-score and composite z-score results are on record in PubChem BioAssay.

Experiment [1] in a line: compound effects on lung adenocarcinoma cell viability – A549, calcein-AM fluorescence, 48 h, basal, profiling panel (AID 1162). Also: test concentration not given here. The note with it: higher = more signal.
Experiment [2] can be described thus: compound effects on differentiated 3T3-L1 adipocyte viability – cell-based, 3T3-L1 adipocytes, calcein-AM fluorescence, 48 h, basal, profiling panel (AID 1163). Also: test concentration not given here. The following applies: 3T3-L1 adipocytes viability, higher = more signal.
The nature of experiment [3]: compound effects on hepatocellular carcinoma cell viability – HepG2, calcein-AM fluorescence, 48 h, basal, profiling panel (AID 1164). Also: test concentration not given here. The note with it: higher = more signal.
The nature of experiment [4]: compound effects on multiple myeloma cell viability – MM1S, calcein-AM fluorescence, 48 h, basal, profiling panel (AID 1165).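 Also: viability of MM1S multiple myeloma cells under basal unstimulated conditions; test concentration not given here.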 The following applies: higher = more signal.
Experiment [5] in a line: calcein-AM signal in unstimulated myeloma cells – cell-based, calcein-AM fluorescence, 48 h, PK04 Diversity Set, profiling panel (AID 1166).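 Also: cells grown under basal conditions without added stimulus; test concentration not given here.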 The note with it: RPMI8226 myeloma viability, higher = more signal.
A short description of experiment [6]: JC-1 mitochondrial signal, unstimulated HepG2 cells – cell-based, JC-1 fluorescence, 24 h, 100 nL compound, profiling panel (AID 1167). Also: test concentration not given here. The note with it: HepG2 mitochondrial potential, higher = more signal.
Experiment [7] is described as follows: JC-1 mitochondrial signal, unstimulated adipocytes – cell-based, JC-1 fluorescence, 3T3-L1 adipocytes, 24 h, 100 nL compound, profiling panel (AID 1168). Also: test concentration not given here. The note with it: JC-1 mitochondrial fluorescence, higher = more signal, called active from +8 up or from −8 down.
Experiment [8] can be described thus: JC-1 mitochondrial signal, unstimulated myeloma cells – cell-based, JC-1 fluorescence, RPMI8226, 24 h, 100 nL compound, profiling panel (AID 1169). Also: test concentration not given here. The note with it: JC-1 mitochondrial potential fluorescence, higher = more signal.
Experiment [9] is described as follows: JC-1 mitochondrial signal, unstimulated MM1S myeloma – cell-based, JC-1 fluorescence, 24 h, 100 nL compound, profiling panel (AID 1170). Also: test concentration not given here. The note with it: MM1S mitochondrial potential, higher = more signal.
The nature of experiment [10]: resazurin metabolic signal in A549 cells – cell-based, resazurin fluorescence, 24 h, PK04 Diversity Set, profiling panel (AID 1171). Also: test concentration not given here. The following applies: A549 viability, higher = more signal, called active from +8 up or from −8 down. (In general: Alamar Blue is a resazurin reagent that responds to reducing activity.)
Experiment [11] in a line: resazurin metabolic signal in HepG2 cells – cell-based, resazurin fluorescence, 24 h, PK04 Diversity Set, profiling panel (AID 1172). Also: test concentration not given here. The following applies: HepG2 viability, higher = more signal.
Experiment [12] in a line: budding yeast growth changes without added modifier – OD600, strain BY4716, 24 h, basal condition, primary screen (AID 1173). The following applies: S. cerevisiae BY4716 growth, OD600, 24 h; higher = more signal, called active from +8 up or from −8 down.
Experiment [13] can be described thus: viability profiling in MM1S myeloma cells – cell-based, resazurin fluorescence, basal, 24 h, PK04 Diversity Set, profiling panel (AID 1174). Also: test concentration not given here. The note with it: higher = more signal, called active from +8 up or from −8 down.
For experiment [14], the target named is Dihydroorotate dehydrogenase (quinone), mitochondrial (Plasmodium falciparum (isolate 3D7)) (UniProt Q08210). Put plainly: inhibition of P. falciparum DHODH – biochemical, C-terminal His tag, absorbance 600 nm, primary screen (AID 1175).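 Also: recombinant parasite enzyme with a five histidine tag at its C terminus; test concentration not given here.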 The following applies: PfDHODH enzyme, DCIP absorbance 600 nm; higher = more signal, called active from +8 up or from −8 down.

A short description of experiment [15]: inhibition of PAO1 biofilm formation – strain PAO1, LB-PBS medium, absorbance 600 nm, primary screen (AID 1176). Also: test concentration not given here. The following applies: P. aeruginosa PAO1 growth/biofilm, A600, 12 h; higher = more signal.
A short description of experiment [16]: growth modulation of vineyard yeast isolate – strain RM11-1a, OD600, basal, 24 h, primary screen (AID 1177).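 Also: cultures grown under basal conditions with no added stressor; test concentration not given here.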 The following applies: S. cerevisiae RM11-1a growth, OD600, 24 h; higher = more signal, called active from +8 up or from −8 down.
Experiment [17] can be described thus: growth of efflux-deficient E. coli DRC39 – strain DRC39, OD650, 24 h, E. coli filamentation inducers, primary screen (AID 1178).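 Also: growth measured as culture turbidity by optical density at 650 nm; test concentration not given here.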 The note with it: E. coli DRC39 acrAB, higher = more signal, called active from +8 up or from −8 down.
The nature of experiment [18]: growth of efflux-deficient E. coli DRC39 – strain DRC39, OD650, 48 h, E. coli filamentation inducers, primary screen (AID 1179).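 Also: screen aims at cell division blockers that make cells filament.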 The note with it: E. coli DRC39 delta-acrAB growth, higher = more signal, called active from +8 up or from −8 down.
Experiment [19] in a line: viability profiling in RPMI8226 myeloma cells – cell-based, resazurin fluorescence, basal, 24 h, PK04 Diversity Set, profiling panel (AID 1180).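 Also: RPMI8826 multiple myeloma cell line at 5000 cells per well; test concentration not given here.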 The note with it: higher = more signal.
In experiment [20] the target is E3 ubiquitin-protein ligase XIAP (Homo sapiens) (UniProt P98170). Briefly: small molecules binding XIAP protein – biophysical, small-molecule microarray, fluorescence 635 nm, primary screen (AID 1181).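 Also: score merges 667 nm emission and signal to noise over triplicate slides.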 The note with it: higher = more signal.

Active and inactive are the calls of the source. Unless noted, no rule for the calls is given here.

E3 ubiquitin-protein ligase XIAP (Homo sapiens), sequence (P98170 whole entry, looked up): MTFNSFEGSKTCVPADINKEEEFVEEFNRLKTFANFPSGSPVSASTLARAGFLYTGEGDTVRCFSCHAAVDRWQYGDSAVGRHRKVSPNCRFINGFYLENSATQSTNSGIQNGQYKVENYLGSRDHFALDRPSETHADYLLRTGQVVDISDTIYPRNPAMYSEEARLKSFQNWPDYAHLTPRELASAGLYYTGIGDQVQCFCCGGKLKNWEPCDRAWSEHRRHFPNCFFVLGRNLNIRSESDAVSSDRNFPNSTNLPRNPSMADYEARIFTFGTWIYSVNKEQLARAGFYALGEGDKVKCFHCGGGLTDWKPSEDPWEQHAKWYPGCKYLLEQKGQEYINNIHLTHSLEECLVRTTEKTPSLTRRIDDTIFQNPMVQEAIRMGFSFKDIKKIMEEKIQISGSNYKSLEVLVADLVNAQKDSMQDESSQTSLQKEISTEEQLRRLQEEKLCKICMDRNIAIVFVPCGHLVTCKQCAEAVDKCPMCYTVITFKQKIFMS
Dihydroorotate dehydrogenase (quinone), mitochondrial (Plasmodium falciparum (isolate 3D7)), sequence (Q08210 whole entry, looked up): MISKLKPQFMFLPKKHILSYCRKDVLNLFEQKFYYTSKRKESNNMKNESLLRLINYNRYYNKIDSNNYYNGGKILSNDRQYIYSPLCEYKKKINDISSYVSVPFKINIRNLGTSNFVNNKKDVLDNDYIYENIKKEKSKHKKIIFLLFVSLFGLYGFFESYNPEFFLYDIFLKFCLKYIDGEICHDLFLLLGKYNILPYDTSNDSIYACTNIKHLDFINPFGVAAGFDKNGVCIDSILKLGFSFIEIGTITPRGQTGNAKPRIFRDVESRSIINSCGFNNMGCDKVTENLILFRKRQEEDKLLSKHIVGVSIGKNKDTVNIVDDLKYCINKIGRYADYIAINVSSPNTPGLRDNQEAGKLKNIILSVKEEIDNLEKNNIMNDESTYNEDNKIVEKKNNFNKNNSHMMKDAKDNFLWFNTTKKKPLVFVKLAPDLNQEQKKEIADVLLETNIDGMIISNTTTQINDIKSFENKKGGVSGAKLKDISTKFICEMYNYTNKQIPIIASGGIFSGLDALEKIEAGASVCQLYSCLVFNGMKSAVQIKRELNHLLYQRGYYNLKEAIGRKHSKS

Consider `CCOC(=O)C1=C[C@@H](C(C)(C)C)N(S(=O)(=O)c2ccc(C)cc2)[C@H]1c1ccccc1`, for which the z-score in experiment [1] is -1.42; in [2], -0.396; in experiment [3] it was -2.27; in experiment [4], -2.95; in [5], -3.35; in [6], 3.49. In addition, the z-score in experiment [7] is -0.243 (inactive); in [8], -0.966; in experiment [9], -0.75; in experiment [10] it was 1.62 (inactive); in [11], -0.159; in [12], 1.53 (inactive). Further, the z-score was -0.562 (inactive) in experiment [13]; 0.0083 (inactive) in [15]; 1.59 (inactive) in experiment [16]; 0.128 (inactive) in experiment [17]; -0.0515 (inactive) in experiment [18]; -1.11 in experiment [19]. The figures for the composite z-score in experiment [14] and in experiment [20] were -0.294 (inactive) and -0.162, respectively.
In the case of `COc1ccc([Si](C)(C)[C@H]2[C@H](CCO)O[C@@]3(C(=O)N(Cc4ccccc4)c4ccc(N5C(=O)c6ccccc6Oc6ccccc65)cc43)[C@@H]2C)cc1`, the z-score in experiment [1] is -1.01; in experiment [2], 0.271; in experiment [3], -3.26; in experiment [4] it was -1.7; in experiment [5] it was -3.51; in [6], 0.0091. The z-score is -0.404 (inactive) in experiment [7]; -0.896 in experiment [8]; -1.53 in [9]; -2.28 (inactive) in [10]; -1.6 in [11]; 1.09 (inactive) in [12]. Besides, the z-score in experiment [13] was -4.24 (inactive); in experiment [15] it was 2.38 (inactive); in experiment [16] it was 3.48 (inactive); in experiment [17], 0.0105 (inactive); in experiment [18] it was -0.615 (inactive); in [19], -3.34. Also, the composite z-score was 0.906 (inactive) in [14] and -0.172 in [20].
As for `Cc1ccccc1C(O)C1C=CC2C(=O)NC(=O)C2N1Nc1ccc(Cl)cc1Cl` (stereo not given), the z-score in experiment [1] is -0.235; in experiment [2], -0.636; in [3], -0.245; in experiment [4], -2.93; in experiment [5] it was -1.58; in experiment [6], -2.8. In addition, the z-score in experiment [7] is -0.879 (inactive); in [8], -0.153; in experiment [9], 0.106; in [10], -0.8 (inactive); in experiment [11], -2.17; in experiment [12], -9.05 (active). The z-score in experiment [13] was -1.03 (inactive); in [15] it was 1.15 (inactive); in [16], 0.251 (inactive); in experiment [17], -0.511 (inactive); in experiment [18], -0.963 (inactive); in [19] it was -1.25. Further, the composite z-score was 0.107 (inactive) in experiment [14] and 2.02 in experiment [20].
Consider `[N-]=[N+]=NCc1ccccc1[C@@H]1OC(c2ccc(OCCCO)cc2)=N[C@]1(Cc1ccccc1N=[N+]=[N-])C(=O)N1CCCCC1`, for which the z-score in experiment [1] was -0.135; in [2], -0.843; in experiment [3], 0.461; in [4], -2.31; in experiment [5], -3.75; in [6] it was 0.913. The z-score was -0.922 (inactive) in experiment [7]; -1.19 in experiment [8]; -2.04 in experiment [9]; -0.484 (inactive) in [10]; 0.56 in [11]; -0.139 (inactive) in experiment [12]. For the same molecule, the z-score in [13] was -1.98 (inactive); in experiment [15], 0.327 (inactive); in experiment [16], 1.09 (inactive); in experiment [17], -0.0949 (inactive); in [18], 0.599 (inactive); in experiment [19], -2.88. For the same molecule, the composite z-score is 0.303 (inactive) in experiment [14] and 0.172 in experiment [20].
Consider `COc1cc(NN2C(C(O)c3cc(OC)c(OC)c(OC)c3)C=CC3C(=O)N(c4ccccc4)C(=O)C32)cc(OC)c1OC` (stereo not given), for which the z-score in [1] is -0.94; in experiment [2], 0.641; in [3] it was -0.455; in experiment [4], -0.881; in experiment [5] it was -0.373; in experiment [6] it was -0.132. Further, the z-score is -0.768 (inactive) in experiment [7]; -0.286 in [8]; -0.755 in experiment [9]; -1.11 (inactive) in experiment [10]; -1.95 in experiment [11]; 0.585 (inactive) in [12]. The z-score in experiment [13] is -1.19 (inactive); in experiment [15], 0.366 (inactive); in experiment [16] it was -0.147 (inactive); in experiment [17], -0.585 (inactive); in experiment [18], -0.511 (inactive); in experiment [19] it was -1.71. In addition, the composite z-score in [14] was -1.42 (inactive); in [20], 0.074.
In the case of `C=CCNC(=O)[C@@H]1[C@H]2C(=O)O[C@H](c3ccccc3)[C@H](c3ccccc3)N2[C@H](c2ccc(O)cc2)[C@@]12C(=O)N(C(=O)OCCOC)c1ccc(C#CCCO)cc12`, the z-score in [1] was 2.21; in [2] it was 1.14; in experiment [3], 0.723; in experiment [4], -0.824; in experiment [5], 0.262; in experiment [6], -0.707. The z-score was 0.152 (inactive) in experiment [7]; -0.15 in experiment [8]; -0.839 in [9]; 0.292 (inactive) in [10]; 0.02 in experiment [11]; -0.363 (inactive) in experiment [12]. Moreover, the z-score in experiment [13] was -1.12 (inactive); in experiment [15] it was 0.249 (inactive); in [16] it was 0.782 (inactive); in experiment [17], 0.37 (inactive); in experiment [18], 0.479 (inactive); in [19] it was -0.299. Besides, the composite z-score in experiment [14] is -0.855 (inactive); in experiment [20], -0.0749.
